For 7 compounds, Potency and outcome results are on record in PubChem BioAssay (Tox21).

A short description of assay [1]: Nuclear factor erythroid 2-related factor 2/antioxidant responsive element (Nrf2/ARE) small molecule agonists: qHTS cell viability counter screen in human keratinocytes (AID 1919968; active = well fitted curve in the direction sought with a large enough effect in the repeat runs; an effect the other way counts as inactive or inconclusive; also: nearly all actives have a fitted effect of over 55% in size). To be noted: KeratinoSens HaCaT ARE cells viability, CellTiter-Fluor, 24 h; series mostly up to 92.4 µM. In short, it runs like this:
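Measured as CellTiter-Fluor fluorescence, this readout tracks cytotoxicity in the same wells as the ARE-luciferase screen. HaCaT reporter cells (1,500/well) received compounds after a 5 h pre-incubation and were exposed for 23 h.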
On the technique in general: In qHTS, concentration-response curves come from the screen itself.

Assay [2] in a line: Nuclear factor erythroid 2-related factor 2/antioxidant responsive element (Nrf2/ARE) small molecule agonists: luciferase reporter gene qHTS assay in human keratinocytes (AID 1919969). Also: nearly all actives have a fitted effect of over 35% in size. To be noted: KeratinoSens HaCaT ARE-luciferase, luminescence, 24 h; series mostly up to 92.4 µM. (In a reporter assay the amount or activity of a reporter protein is the signal.)
Assay [3] addresses Gonadotropin-releasing hormone receptor (Homo sapiens) (UniProt P30968). The assay is described as follows: Human gonadotropin-releasing hormone receptor (GnRHR) small molecule agonists, calcium flux assay in GnRHR-HEK293 cells (AID 1920063). Also: nearly all actives have a fitted effect of over 35% in size. To be noted: calcium flux fluorescence, agonist mode; series mostly up to 57.6 µM. In short, it runs like this: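 Fluorescence kinetics (480 nm excitation, 540 nm emission; 3 min, 1 s steps) report calcium mobilisation in human GnRHR-HEK293 cells in agonist mode. Dye incubation: 1 h, 37 C.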
Background: Calcium assays in cells follow changes in intracellular calcium, usually with a dye or a luminescent sensor.

Assay [4] addresses KiSS-1 receptor (Homo sapiens) (UniProt Q969F8). The assay is described as follows: Human kisspeptin (KISS1R) small molecule agonists, calcium flux assay in KISS1R-HEK293 cells (AID 1920064; active = well fitted curve in the direction sought with a large enough effect in the repeat runs; an effect the other way counts as inactive or inconclusive). To be noted: KISS1R-HEK293, calcium flux fluorescence, agonist; series mostly up to 76.8 µM. In short, it runs like this: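 Measures KISS1R agonism through calcium-sensitive dye fluorescence in stably transfected HEK293 cells, read for 3 min after pin-tool compound delivery; 15-point titrations in triplicate.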

The nature of assay [5]: G protein-coupled receptor (GPCR) small molecule agonists, calcium flux assay: HEK293 wild type cell line counter screen (AID 1920065). To be noted: HEK293 WT calcium flux, fluorescence, agonist mode; series mostly up to 57.6 µM. In short, it runs like this: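 Readout: fluorescence at 480 nm excitation/540 nm emission, sampled at 1 s intervals for 3 min. Cells had been cultured 18 h, then dye-loaded 1 h at 37 C before compound or ATP addition.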

A short description of assay [6]: p53 small molecule agonists, cell-based qHTS assay with human liver microsomes (AID 1963577).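 Also: p53 response element beta-lactamase reporter cells with liver microsomes plus NADPH.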 To be noted: HCT-116 p53RE-bla with human liver microsomes, ratio, 16 h; series mostly up to 66 µM. In a few lines: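 Metabolically competent format: test substances, human liver microsomes and NADPH (both 0.5 mg/mL final) incubated with p53RE-bla cells 16 h at 37 C. Beta-lactamase reporter signal then quantified by fluorescence.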

Assay [7] in a line: p53 small molecule agonists, cell-based qHTS assay with rat liver microsomes (AID 1963578). To be noted: HCT-116 p53RE-bla, beta-lactamase ratio, 16 h; series mostly up to 66 µM. In a few lines:
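Each plate received p53RE-bla cells, then compound, then rat liver microsomes and NADPH (both 0.5 mg/mL final). Plates were held 16 h at 37 C, and beta-lactamase activity was detected with LiveBLAzer over 2 h.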

Assay [8] in a line: p53 small molecule agonists, cell-based qHTS assay with human liver microsomes: qHTS cell viability counter screen (AID 1963579). Also: nearly all actives have a fitted effect of over 45% in size. To be noted: p53RE-bla HCT-116 viability, ATP luminescence, 16 h, HLM; series mostly up to 66 µM. In a few lines:
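Tox21 library compounds, delivered from DMSO stocks, were tested on p53RE-bla cells together with 0.5 mg/mL human liver microsomes and 0.5 mg/mL NADPH (final) over 16 h at 37 C; CellTiter-Glo luminescence served as the cytotoxicity measure.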

Assay [9] is described as follows: p53 small molecule agonists, cell-based qHTS assay with rat liver microsomes: qHTS cell viability counter screen (AID 1963580). Also: nearly all actives have a fitted effect of over 45% in size. To be noted: p53RE-bla HCT-116 + rat microsomes, ATP viability, 16 h; series mostly up to 66 µM. In short, it runs like this: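 p53RE-bla HCT-116 cells (4,000/well) rested 5 h at 37 C, then given Tox21 compounds in DMSO with rat liver microsomes (0.5 mg/mL final) plus NADPH (0.5 mg/mL final) for 16 h at 37 C. Viability read by CellTiter-Glo luminescence after 30 min at room temperature.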

A short description of assay [10]: p53 small molecule agonists, cell-based qHTS assay: qHTS cell viability counter screen (AID 1963581). Also: nearly all actives have a fitted effect of over 45% in size. To be noted: p53RE-bla HCT-116 viability, ATP luminescence, 16 h; series mostly up to 66 µM. In a few lines:
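In the same plates used for the p53 bla reporter, HCT-116 cells given compounds for 16 h at 37 C received CellTiter-Glo; luminescence was recorded 30 min later at room temperature.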

The target of assay [11] is 5-hydroxytryptamine receptor 2A (Homo sapiens) (UniProt P28223). The assay is described as follows: 5-hydroxytryptamine receptor 2A (HTR2A) small molecule antagonists, cell-based qHTS assay (AID 1963586). Also: nearly all actives have a fitted effect of over 45% in size. To be noted: HTR2A-CHO cells, DOI-induced calcium flux, fluorescence; series mostly up to 61.5 µM. In a few lines: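 Antagonist-mode intracellular calcium assay: DOI (4 nM) added after 5 min compound pre-incubation at room temperature to dye-loaded HTR2A-CHO cells. Fluorescence followed for 3 min, sampled every second.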
5-hydroxytryptamine receptor 2A (Homo sapiens), sequence (P28223 whole entry, looked up): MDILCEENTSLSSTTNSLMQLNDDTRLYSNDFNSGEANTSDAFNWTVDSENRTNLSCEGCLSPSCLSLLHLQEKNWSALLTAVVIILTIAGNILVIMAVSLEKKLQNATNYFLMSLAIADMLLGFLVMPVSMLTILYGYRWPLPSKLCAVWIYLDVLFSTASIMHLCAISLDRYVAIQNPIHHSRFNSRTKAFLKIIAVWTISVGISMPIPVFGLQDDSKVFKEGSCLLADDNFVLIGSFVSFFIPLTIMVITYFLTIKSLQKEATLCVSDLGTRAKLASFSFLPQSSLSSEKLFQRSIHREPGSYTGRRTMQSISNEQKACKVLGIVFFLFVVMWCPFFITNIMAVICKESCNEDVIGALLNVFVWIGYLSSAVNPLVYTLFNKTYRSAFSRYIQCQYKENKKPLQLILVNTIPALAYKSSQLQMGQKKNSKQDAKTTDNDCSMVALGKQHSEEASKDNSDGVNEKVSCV

The target of assay [12] is Muscarinic acetylcholine receptor M1 (Homo sapiens) (UniProt P11229). The assay is described as follows: Cholinergic receptor muscarinic 1 (CHRM1) small molecule antagonists, cell-based qHTS assay (AID 1963588). Also: nearly all actives have a fitted effect of over 40% in size. Also: potency is read from the fitted curve at half-maximal effect. To be noted: CHRM1-CHO antagonist mode, calcium flux fluorescence; series mostly up to 61.5 µM. In a few lines: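 CHRM1-CHO calcium-flux assay, antagonist mode. Cells were seeded 18 h, dye-loaded 1 h at 37 C and given compound for 5 min at RT, then acetylcholine was added at 50nM. FDSS fluorescence was read 3 min; 15 concentrations, three runs.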
Muscarinic acetylcholine receptor M1 (Homo sapiens), sequence (P11229 whole entry, looked up): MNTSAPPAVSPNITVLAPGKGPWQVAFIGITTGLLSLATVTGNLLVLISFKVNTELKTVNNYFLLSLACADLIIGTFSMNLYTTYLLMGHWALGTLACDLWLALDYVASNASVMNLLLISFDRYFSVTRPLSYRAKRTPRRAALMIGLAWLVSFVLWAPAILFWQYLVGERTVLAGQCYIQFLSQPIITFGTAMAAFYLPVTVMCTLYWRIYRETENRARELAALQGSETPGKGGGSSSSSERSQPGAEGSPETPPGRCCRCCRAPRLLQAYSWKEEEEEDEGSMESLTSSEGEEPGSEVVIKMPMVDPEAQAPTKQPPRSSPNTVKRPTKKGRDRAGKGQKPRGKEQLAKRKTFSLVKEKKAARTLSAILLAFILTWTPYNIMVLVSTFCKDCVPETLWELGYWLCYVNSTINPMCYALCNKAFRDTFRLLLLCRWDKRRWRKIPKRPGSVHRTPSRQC

Assay [13] has the same target. The assay is described as follows: Cholinergic receptor muscarinic 1 (CHRM1) small molecule agonists, cell-based qHTS assay (AID 1963589). Also: nearly all actives have a fitted effect of over 35% in size. To be noted: CHRM1-CHO cells, agonist mode, calcium flux fluorescence; series mostly up to 76.8 µM. In a few lines:
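Each compound was tested at 15 concentrations across three independent runs on dye-loaded CHO cells stably expressing human CHRM1, reading intracellular calcium fluorescence kinetically at 1 sec intervals.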

Assay [14] in a line: cAMP Responsive Elements (CRE) small molecule agonists, cell-based qHTS assay (AID 1963590). To be noted: CRE-bla HEK293T, beta-lactamase FRET ratio, 3 h; series mostly up to 92.4 µM. In a few lines:
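Cell line: CRE-bla HEK 293T; medium DMEM/10% dialyzed FBS/0.1 mM NEAA/1 mM pyruvate/25 mM HEPES; 3 h compound exposure; beta-lactamase FRET readout after 2 h substrate loading at RT.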

Assay [15] addresses Beta-2 adrenergic receptor (Homo sapiens) (UniProt P07550). The assay is described as follows: Adrenergic beta2 receptor (ADRB2) small molecule antagonists, cell-based qHTS assay (AID 1963592). Also: nearly all actives have a fitted effect of over 50% in size. To be noted: CHO-ADRB2 cells, isoproterenol-stimulated cAMP HTRF ratio, 0.5 h; series mostly up to 92.4 µM. In a few lines: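 Cells (CHO, stable ADRB2 overexpression) incubated 18-20hr at 37C; compounds added from DMSO; agonist mix (1nM isoproterenol, 100uM IBMX, 25uM Ro-20-1724) added; 0.5hr RT; d2-cAMP and anti-cAMP-cryptate added; 1hr RT; 665/615 nm read.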

The target is the same in assay [16]. The assay is described as follows: Adrenergic beta2 receptor (ADRB2) small molecule agonists, cell-based qHTS assay (AID 1963593).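 Also: CHO cells stably overexpressing human ADRB2.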 To be noted: CHO-ADRB2 cells, cAMP HTRF, 30 min; series mostly up to 42.5 µM. In short, it runs like this: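 CHO cells stably over-expressing ADRB2 were plated overnight at 37C, then dosed with compounds plus a stimulation mix containing 100uM IBMX and 25uM Ro-20-1724 for 0.5hr at room temperature. cAMP was measured by HTRF competition, 1hr.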

For assay [17], the target named is D(2) dopamine receptor (Homo sapiens) (UniProt P14416). The assay is described as follows: Dopamine D2 receptor (DRD2) small molecule antagonists, cell-based qHTS assay (AID 1963595; active = well fitted inhibition curve with a large enough effect in the signal ratio in the repeat runs, with a control signal flat; the % refers to the signal ratio). To be noted: HEK293-DRD2 cAMP HTRF antagonist mode; series mostly up to 92.4 µM. In short, it runs like this:
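HTRF cAMP read-out at 665 and 620 nm emission (340 nm excitation). Antagonist mode: compounds were tested against 12 nM quinpirole in DRD2-HEK293 cells, with 200 nM NKH477 raising cAMP and 0.1 mM Ro20-1724 blocking its breakdown.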

Assay [18] addresses 5-hydroxytryptamine receptor 2A (Homo sapiens) (UniProt P28223). The assay is described as follows: 5-hydroxytryptamine receptor 2A (HTR2A) small molecule agonists, cell-based qHTS assay (AID 1963587). Also: nearly all actives have a fitted effect of over 30% in size. To be noted: HTR2A-CHO cells, calcium flux fluorescence, agonist mode; series mostly up to 76.8 µM. In short, it runs like this: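 HTR2A-CHO cells, plated 18 h at 37 C/5% CO2, dye-loaded 1 h at 37 C; compounds in DMSO added by pin tool (agonist mode). Intracellular calcium flux read as kinetic fluorescence on FDSS over 2 min at 1 s intervals.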

In assay [19] the target is D(2) dopamine receptor (Homo sapiens) (UniProt P14416). The assay is described as follows: Dopamine D2 receptor (DRD2) small molecule agonists, cell-based qHTS assay (AID 1963594). Also: nearly all actives have a fitted effect of over 35% in size. To be noted: HEK293-DRD2 cAMP HTRF, agonist mode, 30 min; series mostly up to 92.4 µM. In short, it runs like this:
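HEK293 cells stably expressing DRD2 were cultured 24 h at 37 C, then given Ro20-1724 (0.1 mM final) and compounds for 10 min at room temperature. NKH477 (200nM) was then added for 30 min. cAMP was read by HTRF.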

Assay [20] is described as follows: cAMP Responsive Elements (CRE) small molecule antagonists, cell-based qHTS assay (AID 1963591; active = well fitted inhibition curve with a large enough effect in the signal ratio in the repeat runs, not every such curve was filed as active; the % refers to the signal ratio). To be noted: CRE-bla HEK293T, beta-lactamase FRET ratio; series mostly up to 92.4 µM. In short, it runs like this:
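Inhibition of NKH477-driven (0.25 uM final) CRE-beta-lactamase signal in HEK293T cells, 3 h compound exposure at 37 °C, detected by FRET substrate fluorescence.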

Structures are written as SMILES. A number with no mark means an inactive call. Results filed as inconclusive are left out. Active and inactive are the calls of the source. Unless noted, calls follow the shape of the full dose curve.

KiSS-1 receptor (Homo sapiens), sequence (Q969F8 whole entry, looked up): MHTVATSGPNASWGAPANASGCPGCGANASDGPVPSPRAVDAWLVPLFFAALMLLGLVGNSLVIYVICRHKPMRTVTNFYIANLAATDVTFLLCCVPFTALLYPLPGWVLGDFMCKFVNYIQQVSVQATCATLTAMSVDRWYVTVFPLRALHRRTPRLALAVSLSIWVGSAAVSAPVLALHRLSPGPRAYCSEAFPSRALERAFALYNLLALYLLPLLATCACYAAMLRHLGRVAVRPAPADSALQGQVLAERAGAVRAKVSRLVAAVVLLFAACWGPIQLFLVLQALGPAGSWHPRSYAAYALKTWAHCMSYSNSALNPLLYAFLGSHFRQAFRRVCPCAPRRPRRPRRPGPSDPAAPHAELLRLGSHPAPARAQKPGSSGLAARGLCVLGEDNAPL
Beta-2 adrenergic receptor (Homo sapiens), sequence (P07550 whole entry, looked up): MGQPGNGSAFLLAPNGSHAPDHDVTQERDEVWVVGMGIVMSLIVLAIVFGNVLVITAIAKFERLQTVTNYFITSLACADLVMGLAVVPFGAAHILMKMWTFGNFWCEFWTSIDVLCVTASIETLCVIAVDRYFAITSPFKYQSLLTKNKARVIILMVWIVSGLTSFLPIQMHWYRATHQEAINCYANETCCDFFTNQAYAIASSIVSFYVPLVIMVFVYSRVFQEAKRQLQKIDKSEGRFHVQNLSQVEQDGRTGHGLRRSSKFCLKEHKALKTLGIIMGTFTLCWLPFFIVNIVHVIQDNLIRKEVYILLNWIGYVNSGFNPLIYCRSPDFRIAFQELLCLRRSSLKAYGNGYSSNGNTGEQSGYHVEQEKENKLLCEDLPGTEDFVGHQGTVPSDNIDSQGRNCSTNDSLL
Gonadotropin-releasing hormone receptor (Homo sapiens), sequence (P30968 whole entry, looked up): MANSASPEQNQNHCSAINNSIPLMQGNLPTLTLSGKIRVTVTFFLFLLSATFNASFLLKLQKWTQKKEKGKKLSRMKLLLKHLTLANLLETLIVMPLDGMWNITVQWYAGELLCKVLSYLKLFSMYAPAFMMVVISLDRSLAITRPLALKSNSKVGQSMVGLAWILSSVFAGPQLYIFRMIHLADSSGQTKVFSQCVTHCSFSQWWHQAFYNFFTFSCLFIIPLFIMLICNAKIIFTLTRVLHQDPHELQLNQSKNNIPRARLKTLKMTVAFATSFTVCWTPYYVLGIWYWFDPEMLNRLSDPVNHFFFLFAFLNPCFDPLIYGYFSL
D(2) dopamine receptor (Homo sapiens), sequence (P14416 whole entry, looked up): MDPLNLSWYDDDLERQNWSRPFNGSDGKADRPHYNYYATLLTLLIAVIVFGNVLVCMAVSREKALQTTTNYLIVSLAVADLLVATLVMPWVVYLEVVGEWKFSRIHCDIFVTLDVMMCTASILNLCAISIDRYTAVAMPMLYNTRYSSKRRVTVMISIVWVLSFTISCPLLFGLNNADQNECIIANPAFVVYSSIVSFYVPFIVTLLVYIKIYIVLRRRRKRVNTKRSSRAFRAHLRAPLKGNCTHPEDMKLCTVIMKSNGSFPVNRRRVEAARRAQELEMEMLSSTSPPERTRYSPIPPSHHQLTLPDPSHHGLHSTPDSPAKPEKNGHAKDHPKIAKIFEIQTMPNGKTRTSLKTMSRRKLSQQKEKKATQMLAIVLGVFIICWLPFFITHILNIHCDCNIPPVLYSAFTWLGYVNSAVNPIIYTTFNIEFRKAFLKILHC

As to `CC(C)c1ccc(C(=O)N=C(N)N)cc1S(C)(=O)=O`, the Potency entry in assay [1], in [2], in assay [3], in assay [6], in assay [7] and in assay [8] was “inactive” in each case. In addition, the Potency entry in assay [9], in assay [10], in assay [11], in assay [12], in assay [13] and in assay [14] was “inactive” in each case. Also, the Potency result in assay [15], in assay [16] and in assay [17] was “inactive” each time. Also, the outcome in [4] and in assay [5] was inactive.
With `CCOC(=O)COc1ccc(C)cc1`, the Potency entry in [1], in assay [2], in assay [3], in assay [6], in [7] and in assay [8] was “inactive” throughout. The Potency result in assay [9], in [10], in [18], in [12], in assay [13] and in assay [19] was “inactive” each time. Further, the Potency entry in assay [17] was “inactive”. The result in [4] and in assay [5] was inactive.
For the compound `CCOC(=O)c1ccc(OC(=O)CCCCCN=C(N)N)cc1`, the Potency entry in assay [1], in assay [2], in [3], in [6], in assay [7] and in assay [8] was “inactive” each time. Besides, the Potency entry in assay [9], in assay [10], in assay [18], in assay [13], in assay [14] and in assay [20] was “inactive” throughout. Also, the Potency result in assay [15], in assay [16] and in assay [19] was “inactive” in each case. Moreover, the result in assay [4] and in assay [5] was inactive. Also, the Potency in [12] is 7.29 µM (active).
On to `CCCc1nc2c(C)cc(-c3nc4ccccc4n3C)cc2n1Cc1ccc(-c2ccccc2C(=O)O)cc1`, for which the Potency entry in [1], in [2], in assay [3], in assay [6], in [7] and in [8] was “inactive” in each case. The Potency entry in assay [9], in assay [10], in assay [18], in assay [12], in [13] and in [15] was “inactive” in each case. Also, the Potency entry in assay [19] is “inactive”. The outcome in assay [4] and in assay [5] was inactive.
Turning to `O=C1CCCN1CCO`, the Potency result in assay [1], in [2], in assay [3], in [6], in assay [7] and in assay [8] was “inactive” each time. In addition, the Potency entry in [9], in assay [10], in assay [11], in [12], in assay [13] and in assay [15] was “inactive” throughout. Moreover, the Potency entry in assay [16], in assay [19] and in assay [17] was “inactive” each time. Besides, the result in assay [4] and in [5] was inactive.
Regarding `CCCCOc1cc(C(=O)NCCN(CC)CC)c2ccccc2n1`, the Potency result in assay [1], in [2], in [3], in assay [6], in assay [7] and in assay [8] was “inactive” throughout. Further, the Potency entry in assay [9], in assay [10], in assay [12], in assay [13], in assay [14] and in assay [20] was “inactive” each time. Also, the Potency result in assay [15], in assay [19] and in assay [17] was “inactive” in each case. The result in assay [4] and in assay [5] was inactive.
As for `CCn1nc(Cc2ccccc2)cc1C1CCN(C[C@H]2C[C@H](N(C)[C@@H](C(=O)O)C(C)C)C[C@@H]2c2cccc(F)c2)CC1`, the Potency entry in [1], in [2], in assay [3], in assay [6], in [7] and in assay [8] was “inactive” each time. Moreover, the Potency entry in assay [9], in [10], in assay [11], in [12], in [15] and in assay [19] was “inactive” in each case. In addition, the Potency result in assay [17] is “inactive”. In addition, the result in [4] and in assay [5] was inactive.
